Hits are enriched below; roughly 2.2% of the tested compounds scored in any of these assays.
BaF3 tox – parental Ba/F3 viability inhibition as JAK2V617F counter-screen. CellTiter-Glo ATP luminescence. inhibition, % at 5.6 µM. 1.1% of 220,000 active;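 active means inhibition above a per-campaign cutoff, the mean inhibition of all tested compounds plus 3 SD, cut at about 27% in these data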;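 further: 0% = DMSO wells and 100% = JAK Inhibitor I control wells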
Ba/F3 V617F tox – loss of viability in JAK2V617F-driven Ba/F3 cells; 1.1% of 220,000 active; Ba/F3 EpoR-JAK2V617F viability, ATP luminescence; inhibition, % at 5.6 µM;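 active means inhibition above the campaign mean plus 3 SD over all tested compounds, cut at about 24% in these data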;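 further: cytokine-independent growth of Ba/F3 cells driven by EpoR plus mutant JAK2; 0% = DMSO-treated cells and 100% = JAK inhibitor I control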
IEC-6 tox – kills IEC-6 intestinal cells in KLF5 counter-screen | IEC-6 cytotoxicity, luminescence viability | inhibition, % at 5 µM | 0.78% of 290,000 active | AID 1825;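 further: 0% = plate median of test compound wells and 100% = cytotoxic reference compound wells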
APP transl inh – APP translation inhibition; SH-SY5Y APP 5'UTR-luciferase reporter, luminescence; inhibition, % at 2 µM; 0.82% of 190,000 active; AID 1285;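 active means inhibition above a set limit, derived from the sample mean plus 3 SD, cut at about 45% in these data; inconclusive means one replicate passes the limit while the other fails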
aSyn UTR inh – 5' untranslated region of α-synuclein, MLPCN primary screen; alpha-synuclein 5'UTR reporter, inhibitor activity; inhibition, % (tested at 7.5 µM); 0.82% of 300,000 active; AID 1813; in the data active means inhibition above about 60%; inconclusive means no clear call, values can overlap the other calls;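 further: H4 neuroglioblastoma cells stably carrying SNCA 5'UTR luciferase fusion; 0% = DMSO wells and 100% = positive control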
KLF5 inh – inhibitors of KLF5 expression | DLD-1 KLF5 promoter-luciferase reporter, luminescence | inhibition, % at 5 µM | 0.23% of 290,000 active | AID 1700;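 active means inhibition above a per-plate limit of that plate's mean compound inhibition plus 3 SD, cut at about 60% in these data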;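 further: 0% = DMSO wells and 100% = LY294002 at 200 µM; higher means less KLF5 promoter-driven luciferase light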
IEC-6 tox confirm – IEC-6 cytotoxicity, confirmation assay; inhibition, % at 5 µM; IEC-6 rat intestinal epithelial viability, luminescence; shares compounds with IEC-6 tox; 63% of 1,900 active;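 further: 0% = vehicle and 100% = reference cytotoxic drug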
Numbers without * were called inactive; ? = inconclusive; · = not tested or not shown. Unless noted, no stated cut-off is given here; in the data, active means inhibition above about 22%; inactive means the rest.

SMILES	BaF3 tox	Ba/F3 V617F tox	IEC-6 tox	APP transl inh	aSyn UTR inh	KLF5 inh	IEC-6 tox confirm
Cc1ccc(-c2csc(Nc3ccccn3)n2)cc1	·	·	2	·	-27	-9	·
Clc1ccc(-c2cn3cccnc3n2)cc1	6	0	4	-16	-132	-62	·
CS(=O)(=O)N(CC(=O)N1CCCC1)c1cccc(F)c1	·	·	7	·	7	-1	·
CC(C)(C)NC(=O)C(c1ccncc1)N(Cc1cccs1)C(=O)Cn1nnc(-c2ccc(F)cc2)n1 (configuration not stated)	3	-1	12	5	-19	-3	·
CCOC(=O)N1CCN(C(=O)CSc2ccc3nnc(-c4ccccn4)n3n2)CC1	10	2	3	-8	11	-4	·
Cc1nn2c(NCCN(C)C)c3c(nc2c1-c1ccccc1)CCCC3	4	7	25*	·	·	-3	1
COc1ccccc1NS(=O)(=O)c1ccc(-c2cnc(C3CC3)o2)cc1	·	·	84*	·	-10	58	55*
COc1cc(C(=O)Nc2ccccc2C(=O)Nc2ccccn2)cc(OC)c1OC	·	·	33*	·	-67	34	21
CCOC(=O)c1[nH]c(C)c(C(=O)Nc2ccccc2F)c1C	62*	68*	47*	62*	-54	5	46*
Cc1cccc(N(C)S(=O)(=O)c2ccc(-c3cnc(C4CC4)o3)cc2)c1	·	·	91*	·	97*	56	65*
C(=C\c1ccccc1)/CSc1nnc(-c2ccccc2)n1Cc1ccco1	23	41*	34*	17	14	6	36*
COc1ccc(N/C(N)=N/c2nc(CSc3nnc(C)s3)cc(=O)[nH]2)cc1	13	4	5	16	4	-5	·
Cc1[nH]nc(Nc2ccc(C(C)C)cc2)c1[N+](=O)[O-]	-2	-1	40*	·	-151	-172	23*
S=c1[nH]nc(-c2ccc(Cl)cc2)n1/N=C/c1ccco1	0	0	1	·	9	-22	·
O=C(/C=C/c1ccccc1)Nc1cccnc1	·	·	-1	·	-143	-88	·
CS(=O)(=O)c1ccc(C(=O)OCC(=O)c2ccc(Cl)s2)cc1	·	·	·	·	-15	·	·
COc1ccc(N2CCN(S(=O)(=O)c3ccc4c(c3)NC(=O)CC(=O)N4)CC2)cc1	·	·	-5	·	-1	-19	·
Cc1ccc(S(=O)(=O)Nc2ccc(C(=O)N3CCN(c4ccccc4O)CC3)cc2)cc1[N+](=O)[O-]	·	·	·	·	-8	·	·
CC1OC(OC2C(CO)OC(OC3C(CO)OC(O)C(O)C3O)C(O)C2O)C(O)C(O)C1N[C@@H]1C=C(CO)[C@@H](O)C(O)[C@H]1O (some centres not stated)	·	·	-8	·	4	-17	·
O=C(Cc1ccccc1)Nc1ncccc1Cl	·	·	·	·	-4	·	·
COc1ccc(C(=O)Nn2c(SCC(=O)NC3CCCC3)nc3ccccc3c2=O)cc1	13	9	7	-73	-50	-82	·
Cc1cc(Cl)cc(C)c1OCCn1ccnc1	·	·	44*	·	3	38	14
Cc1ccc(-n2[nH]c(=O)c3cccnc32)cc1	1	-2	-7	-5	-10	-25	·
Cc1ccc(N=Nc2ccc(O)cc2)c(Br)c1	·	·	7	·	-43	-106	·
Cc1ccccc1-c1nc(CN2CCC(C(=O)NCCCN3CC(C)CC(C)C3)CC2)c(C)o1 (configuration not stated)	21	15	60*	-12	1	1	53*
SMILES	BaF3 tox	Ba/F3 V617F tox	IEC-6 tox	APP transl inh	aSyn UTR inh	KLF5 inh	IEC-6 tox confirm
CCOC(=O)Nc1ccc2nc(Sc3ccc(Cl)cc3)sc2c1	25	21	38*	·	-41	15	24*
C/C(=N\NC(=O)COc1ccccc1-c1ccccc1)c1ccc(O)cc1O	-11	4	74*	·	51	50	42*
Cc1cccc(C)c1OCC(=O)NNC(=S)NC(=O)C1CC1	·	·	29*	·	7	32	2
CCOc1cccc(-c2nnc3n2N=C(c2cc(OC)ccc2OC)CS3)c1	81*	80*	58*	88*	63*	38	52*
COC(=O)c1sccc1NC(=O)c1cc(-c2cccc(C)c2)nc2ccccc12	8	4	2	-9	11	-24	·
CC1CN(S(=O)(=O)c2cccc(C(=O)N(CCc3ccccc3)Cc3ccccc3)c2)CC(C)O1 (configuration not stated)	·	·	·	·	1	·	·
Cc1cccc(N2CCN(C(=O)CSc3nc4ccccc4nc3N3CC(C)OC(C)C3)CC2)c1C (configuration not stated)	·	·	-4	·	-3	-1	·
COc1ccc(C2CC(=O)N(C)c3ccccc3S2)cc1 (configuration not stated)	-6	4	24*	-6	-38	-30	9
COc1cccc(OC)c1C(=O)Nc1ccccc1N1CCCCC1	·	·	26*	·	23	3	2
CC(=O)c1cccc(NC(=O)c2ccc([N+](=O)[O-])o2)c1	·	·	·	·	-58	·	·
CC(C)(C)C1CCc2c(sc(NC(=O)CSc3ncn[nH]3)c2C#N)C1 (configuration not stated)	2	-5	-1	14	3	-20	·
Cc1cc(-c2ccc(C(C)C)c(S(=O)(=O)N3CCN(c4ccccn4)CC3)c2)on1	·	·	23*	·	-47	15	12
COc1ccccc1C(=O)Nc1ccnn1C1CCN(Cc2cnc(N(C)C)s2)CC1	·	·	-2	·	11	-26	·
CCOc1ccccc1C1CC(=O)Nc2cc(C)c(C)cc21 (configuration not stated)	·	·	42*	·	34	11	26*
COc1ccccc1CNC(=O)c1ccc(OC(F)F)c(OC)c1	0	0	35*	-16	4	0	2
O=C(O)c1cc(N=Nc2c(O)ccc3ccccc23)cc(C(=O)O)c1	0	-2	10	-10	·	-9	·
Cc1ccccc1N1CCN(C2CCCN(C(=O)CCC(F)(F)F)C2)CC1 (configuration not stated)	·	·	-3	·	14	-20	·
COc1ccc2oc(=O)c(/C(C)=N/Nc3nc(-c4cc(C)ccc4C)cs3)cc2c1	-1	-3	-2	7	26	-18	·
COC(=O)c1ccc(C)c(NS(=O)(=O)c2cn(C)nc2C)c1	·	·	1	·	14	-26	·
CCOc1ccc(S(=O)(=O)n2cc(F)c(=O)[nH]c2=O)cc1[N+](=O)[O-]	·	·	55*	·	3	-2	12
CCN(CC(=O)Nc1c(F)cccc1F)C(=O)CCNC(=O)c1ccc([N+](=O)[O-])cc1	·	·	·	·	11	·	·
O=C(CCCCCCC(=O)NCc1ccccc1)NCc1ccccc1	·	·	0	·	-12	-28	·
CC(=O)Nc1ccc(S(=O)(=O)N(CCO)Cc2ccccc2)cc1	5	0	-6	8	2	-24	·
CCN(CC)c1ccc(/C=C/c2ccc3ccc(OC)cc3[n+]2CC)cc1	·	·	48*	·	-87	22	31*
Cc1cnc(NC(=O)C2CC(=O)N(c3cccc(Cl)c3)C2)s1 (configuration not stated)	·	·	73*	·	17	59	33*
